Laboratory results reported in PubChem BioAssay AID798 (PCMD, 2007).
About 300 (0.14%) of roughly 220,000 compounds were called active. The list comes from a sample in which actives are over-represented; it also holds similar structures and randomly drawn compounds. Unmarked numbers belong to inactive results.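 Rule for the calls: active = inhibition of at least 40%; inactive = inhibition below 40%.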 Where a SMILES comes first, the peptide text is derived from it. The star is where a group is joined. OPac = O=C(CO*)c1ccccc1; Bz = O=C(c1ccccc1)*

Each compound was assayed against Coagulation factor XI (Homo sapiens) (UniProt P03951) (assay: human FXIa protease inhibitors, primary screen, biochemical, 1536-well (AID 798;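 note: fluorescence of freed AMC excited at 355 nm; 0% = enzyme without compound and 100% = no enzyme blank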)). Details: purified FXIa, Boc-Glu-Ala-Arg-AMC fluorogenic substrate; at 5 µM; active compounds read high.
Coagulation factor XI (Homo sapiens), sequence (P03951 19-387 limits assumed): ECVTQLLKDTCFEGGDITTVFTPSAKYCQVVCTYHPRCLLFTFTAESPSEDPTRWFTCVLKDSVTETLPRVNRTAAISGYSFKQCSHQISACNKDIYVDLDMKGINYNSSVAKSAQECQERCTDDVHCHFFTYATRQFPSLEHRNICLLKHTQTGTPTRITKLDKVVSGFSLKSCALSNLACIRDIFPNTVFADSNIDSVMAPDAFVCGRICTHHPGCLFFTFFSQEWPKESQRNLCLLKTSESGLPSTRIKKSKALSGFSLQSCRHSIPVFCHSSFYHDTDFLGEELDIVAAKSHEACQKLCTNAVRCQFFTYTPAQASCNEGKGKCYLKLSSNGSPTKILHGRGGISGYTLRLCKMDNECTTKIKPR
Coagulation factor XI (Homo sapiens), sequence (P03951 388-625 limits assumed): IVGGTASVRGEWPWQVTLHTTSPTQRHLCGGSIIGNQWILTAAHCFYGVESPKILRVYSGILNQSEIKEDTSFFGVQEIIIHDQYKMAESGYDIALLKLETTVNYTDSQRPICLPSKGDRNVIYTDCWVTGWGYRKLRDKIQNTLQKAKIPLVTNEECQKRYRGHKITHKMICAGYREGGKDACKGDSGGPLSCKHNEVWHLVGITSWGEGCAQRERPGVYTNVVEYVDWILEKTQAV
Work on Cc1cc(C)nc(-n2ncc3c2CC(c2ccc(C(C)C)cc2)CC3=O)n1 (stereo unspecified) yielded an inhibition of 4.85%.
In the case of CCc1ccc(S(=O)(=O)Nc2ccc(C)c(NS(C)(=O)=O)c2)cc1, the inhibition is reported as 1.46%.
C=CCNC(=O)c1ccc2c3n(nc2c1)-c1ccc(C)cc1CO3 was tested, and the inhibition was 0.43%.
Compound CCOC(=O)C1CCN(C(=O)Nc2cccc(OC)c2)CC1 has an inhibition of -1.56%.
In the case of COc1ccc(C(=O)N/N=c2\oc3ccccc3cc2C(N)=O)cc1, the inhibition is reported as 8.97%.
Cc1ccc(Cl)c(OCC(=O)NN2CCN(C)CC2)c1 gave an inhibition of -0.31%.
CCOc1ccc(Br)cc1S(=O)(=O)N1CCC(C(=O)O)CC1 was tested, and the inhibition was -8.82%.
Compound CN(CCc1ccccn1)C(=O)CCC1CCCN(Cc2ccccc2OC(F)F)C1 (stereo unspecified) has an inhibition of -3.18%.
Compound CC(C)OP(=O)(OC(C)C)C(Nc1ccccc1)c1cccc([N+](=O)[O-])c1 (stereo unspecified) has an inhibition of 2.9%.
For O=C(Nc1ccc(F)c([N+](=O)[O-])c1)C1CC(=O)N(Cc2ccccc2)C1 (stereo unspecified), the inhibition was -2.12%.
For COc1ccc(/C=C/C(=O)c2ccc(OC)cc2O)cc1, the inhibition was 2.98%.
With CCOC(=O)C1=C(C)N=C2c3ccccc3C(=O)C2C1c1ccc(Br)cc1 (stereo unspecified) the inhibition was 5.54%.
Compound CCC1SC(CC)C(=O)N(CC(=O)NC2CCCCC2)C1=O (stereo unspecified) has an inhibition of 26%.
Cc1cc(-c2csc(N)n2)c(C)n1-c1ccccc1 was tested, and the inhibition was 2.06%.
CC1=C(C(=O)N(C)C)C(c2ccccc2OC(F)F)NC(=O)N1 (stereo unspecified) was tested, and the inhibition was 0.62%.
In the case of COCCn1c(N)c(N(Cc2ccccc2)C(=O)C2CCCCC2)c(=O)[nH]c1=O, the inhibition is reported as -2.52%.
With CCSC1=NCCN1C(=O)c1ccc(S(=O)(=O)N(CC)CC)cc1 the inhibition was -2.2%.
CN(c1ccccn1)c1ncnc2[nH]ncc12 showed an inhibition of -2.65%.
With CC(C)(C)NC(=O)C(=O)NN=C1CCCCCCC1 the inhibition was -1.87%.
Compound O=C1N/C(=C/c2cccn2-c2ccccc2)C(=O)N1c1cccc(Cl)c1 has an inhibition of -9.57%.
Work on Cc1cccc2cc(CN(C(=O)c3cccs3)c3ccccc3)c(=O)[nH]c12 yielded an inhibition of -1.12%.
For CCOC(=O)COc1cc(O)c2c(=O)cc(-c3ccccc3)oc2c1, the inhibition was 45% (active).
With O=C(CNCc1ccc(F)cc1)Nc1ccccc1-c1ccccc1 the inhibition was 5.85%.
C/C(Cc1ccccc1)=N\NC(=O)CNC(=O)c1ccccc1Cl was tested, and the inhibition was 56.6% (active).
CCOC(=O)COc1cc(OCC(=O)OCC)c2c(=O)cc(-c3ccccc3)oc2c1 was tested, and the inhibition was -3.59%.
With CCC(C)c1ccc(NC(=S)NCc2ccccn2)cc1 (stereo unspecified) the inhibition was -2.96%.
Work on CCCCCCCCn1c2c(c(=N)c3c1CCC3)CCCC2 yielded an inhibition of 1.52%.
With Cc1cc(NC(=O)c2cccc(N3C(=O)CCC3=O)c2)no1 the inhibition was 7.9%.
Work on N#Cc1ccccc1NC(=O)COc1c(Br)cc(Br)c2cccnc12 yielded an inhibition of 0.52%.
With COc1cc(-c2nnn(CC(=O)NCc3ccccc3)n2)cc(OC)c1OC the inhibition was 3%.
Cc1nnc(NCCO)c2ccccc12 was tested, and the inhibition was 6.13%.
For O=C(O)CCN=C1CCc2ccccc2N1, the inhibition was -7.58%.
CN(C)/N=C/c1cc(Cl)cc([N+](=O)[O-])c1O was tested, and the inhibition was 2.99%.
For Cc1cc(C(=O)OCC(=O)Nc2nnc(C(C)C)s2)c2ccccc2n1, the inhibition was -3.05%.
With O=C(NCc1cccs1)c1cc(-c2ccccn2)nc2ccc(Br)cc12 the inhibition was -1.15%.
Compound CC(C)n1c(O)c(N=Nc2ccccn2)c2ccccc21 has an inhibition of 0.21%.
With O=C(Nc1ccc(Cl)cc1)Nc1ccc(Oc2cccnc2)nc1 the inhibition was -6.3%.
Compound Cc1cnc(NC(=O)Cn2cnc3c2c(=O)n(C)c(=O)n3C)s1 has an inhibition of -1.78%.
Work on Cc1cccc(N2CCN(Cc3nc(C4CC4)no3)CC2)n1 yielded an inhibition of -4.4%.
Work on C/C(Cc1ccccc1)=N\NC(=O)CNC(=O)c1cccc(Br)c1 yielded an inhibition of 9.13%.
With Cc1ccc(S(=O)(=O)N2CCN(CC(=O)N/N=C/c3cc([N+](=O)[O-])ccc3Cl)CC2)cc1 the inhibition was 3.33%.
With COC(=O)c1cc(C(=O)OCC(=O)Nc2cc(C)on2)cc([N+](=O)[O-])c1 the inhibition was -14.4%.
Compound Cc1cccc(Oc2c([N+](=O)[O-])c(=O)n(C)c3ccccc23)c1 has an inhibition of -4.16%.
Cc1cc(C(=O)CSc2nc(N)cc(=O)[nH]2)c(C)n1Cc1ccco1 showed an inhibition of -4.8%.
For FC(F)(F)c1cccc(-c2nc(COc3ccc(Cl)cc3Cl)no2)c1, the inhibition was 2.41%.
COCCN(C(=S)Nc1cccc(Cl)c1C)C(C)c1ccco1 (stereo unspecified) was tested, and the inhibition was -2.82%.
For CCOC(=O)CN(C)S(=O)(=O)c1ccc(-c2cc(C(=O)OC)sc2C(F)(F)F)cc1, the inhibition was 32.6%.
COc1ccc(CNC(=O)COC(=O)/C=C/c2ccc(S(=O)(=O)N3CCOCC3)cc2)cc1 was tested, and the inhibition was -3.11%.
With Cc1ccc(C(=O)COC(=O)c2cccc(N3C(=O)c4c(C)nc5ccccc5c4C3=O)c2)cc1C the inhibition was 8.56%.
In the case of Cc1ccc(C(=O)NNC(=O)OC(C)(C)C)c(Cl)c1, the inhibition is reported as 8.12%.
Cc1ccc(C(=O)Nc2ccc(C)c(S(=O)(=O)N(C)C)c2)s1 showed an inhibition of 6.45%.
COC(=O)c1ccc(/C=N\n2c(C)nnc2C)cc1 was tested, and the inhibition was -10.4%.
CCc1ccc(Oc2coc3cc(OC(=O)c4cc5ccccc5oc4=O)ccc3c2=O)cc1 showed an inhibition of -3.61%.
CC(C)c1nc(SCC(=O)NC(=O)NC(C)(C)C)n[nH]1 showed an inhibition of 1.78%.
CCOCCn1c(-c2ccccc2)nc2ccccc21 gave an inhibition of 0.72%.
CCC(C)(C)NC(=O)CN(Cc1cccs1)C(=O)CNS(=O)(=O)c1ccc(F)cc1 showed an inhibition of -7.45%.
CN(C)CC(C)(C)CNC(=O)c1cc(Br)cc(Br)c1O showed an inhibition of -3.11%.
In the case of CC12CN3CCN(CC(C3)/C1=N\NC(=O)c1ccccc1N)C2, the inhibition is reported as -0.67%.
With O=C(CSc1ncn[nH]1)Nc1nc(-c2cccc([N+](=O)[O-])c2)cs1 the inhibition was -0.78%.
Compound COc1ccc(CN2C(=O)CC(Cc3ccc(C)cc3)C2=O)cc1OC (stereo unspecified) has an inhibition of 16.3%.
In the case of Cc1nc(N)sc1N=Nc1c(C)n(C)n(-c2ccccc2)c1=O, the inhibition is reported as 1.75%.
With Cc1ccc(NN=C2C(=O)OC(C)(C)OC2=O)c(C)c1 the inhibition was -3.38%.
COC(=O)c1c(NC(=O)CCCC(=O)O)sc2c1CCCCC2 was tested, and the inhibition was -0.58%.
Cc1ccc(NC(=O)C2CCCN(S(=O)(=O)c3c(C)noc3C)C2)c(C)c1 (stereo unspecified) showed an inhibition of -3.38%.
With COc1ccc(C(=O)NNC(=O)c2cc(C)[nH]n2)cc1 the inhibition was 1.62%.
In the case of COc1ccc(/C=N/n2c(C)cc(C)cc2=O)cc1, the inhibition is reported as 44.1% (active).
For CCOC(=O)c1nn(-c2ccccc2F)c2nc(Nc3ccccc3)cc(=O)n12, the inhibition was -3.73%.
CC(C)(C)NC(=O)CSC(=Nc1ccccc1F)NC#N showed an inhibition of 7.8%.
With O=C(Nc1cccc(CCc2ccccn2)c1)c1ccc(Cl)cc1 the inhibition was 14.3%.
COc1ccc(CCNC(=O)CSc2nc(-c3ccc(OC)c(OC)c3)ccc2C#N)cc1 showed an inhibition of -0.12%.
Compound O=C(CNC(=O)c1ccccc1)NCC(=O)OCC(=O)c1ccccc1 (Bz-Gly-Gly-OPac) has an inhibition of -1.35%.
With O=c1[nH]c(SCc2cccc(F)c2)nc2ccccc12 the inhibition was -1.03%.
For Nc1[nH]c(=S)nc2nc(-c3ccccc3)c(-c3ccccc3)nc12, the inhibition was 4.09%.
COc1cccc(-n2nc(C(=O)N3CCN(Cc4ccccc4)CC3)c3ccccc3c2=O)c1 showed an inhibition of -0.09%.
With Cc1cccc(NC(=O)c2cc(N3C(=O)CCC3=O)ccc2Cl)n1 the inhibition was 45.3% (active).
Cc1nc(N)[nH]c(=O)c1Oc1cccc(C(F)(F)F)c1 showed an inhibition of -2.42%.
In the case of COc1ccc(OCC(=O)N2CCN(C(=O)c3cccs3)CC2)cc1, the inhibition is reported as -3.87%.
CC(=O)NC1(c2ccc(F)cc2)CCN(C(=O)c2c(F)cccc2F)CC1 gave an inhibition of -6.45%.
C/C(Cc1ccccc1)=N\NC(=O)CNC(=O)c1ccc2c(c1)OCCO2 gave an inhibition of -2.1%.
With CCOC(=O)c1ccc(NC(=O)Cn2cnc3cc(C)c(C)cc32)cc1 the inhibition was -1.09%.
With Cn1c(SCC(=O)N2CCOCC2)nnc1-c1ccc2ncccc2c1 the inhibition was 4.39%.
With COC(=O)CCCC1=CC2=CC(=O)C(C)(OC(=O)c3cccs3)C(=O)C2=CN1CC1CC1 (stereo unspecified) the inhibition was 0.2%.
CCC(C(=O)Nc1ccc2c(c1)OCCO2)c1ccccc1 (stereo unspecified) was tested, and the inhibition was -1.53%.
Work on Cc1ccc(C2CCN(C(=S)Nc3cccc(Cl)c3)C2)cc1 (stereo unspecified) yielded an inhibition of -2.9%.
O=C(COc1ccc(Cl)cc1[N+](=O)[O-])N1CCCCC1 gave an inhibition of -5.02%.
Cc1cccc(NC(=O)c2ccc3ccccc3n2)n1 showed an inhibition of 0.23%.
With Cc1c(C(=O)NC(=S)NCc2cccnc2)oc2ccccc12 the inhibition was -1.74%.
Compound O=C(CCS(=O)(=O)Cc1ccccc1)Nc1ccc2c(c1)OCCO2 has an inhibition of -6.9%.
For CC(C(=O)NCC1CCCCC1)N(C)Cc1cccc(Cl)c1 (stereo unspecified), the inhibition was 0.53%.
CCc1nc(C)cn1S(=O)(=O)c1cc([N+](=O)[O-])ccc1Cl gave an inhibition of -5.64%.
With COc1cc(/C=C2/C(=O)ON=C2C)ccc1OCc1cccc(F)c1 the inhibition was -3.35%.
In the case of COc1nc(NC2CCCCC2)nc(N2CCCCCC2)n1, the inhibition is reported as 5.12%.
COc1ccc(OC)c(Cc2nnc(CCC(=O)NC3CCCC3)o2)c1 gave an inhibition of 4.91%.
With C[C@H](NC(=O)c1nc[nH]c1C(=O)N[C@@H](C)C(=O)OC(C)(C)C)C(=O)OC(C)(C)C the inhibition was 1.92%.
For O=C(NCc1ccc(F)cc1)C1CCC(CNc2c(N3CCOCC3)c(=O)c2=O)CC1 (stereo unspecified), the inhibition was 1.9%.
CCOc1cc(CN2CCN(C(=O)CC(C)C)CC2)ccc1OC showed an inhibition of -13.4%.
